Here are results for 25 compounds from PubChem BioAssay (NCATS).

Experiment [1] can be described thus: qHTS assay to identify inhibitors of the type 1 interferon - major histocompatibility complex class I in skeletal muscle: Counter screen cell viability and HiBit confirmation (AID 1347412; active = well fitted inhibition curve with a large enough effect; also: potency is read from the fitted curve at half-maximal effect; as to activity change, negative = inhibition: % is scaled to controls: 0 for no effect and ±100 for the full control effect; as to all read-outs here: nearly all actives have a fitted effect of over 60% in size). The conditions noted are these: iHSKM muscle cells + IFN-b, HiBiT or CellTiter-Glo, 24 h; for activity change, negative = inhibition: HiBiT, at 45.9 µM (top of the series); for Potency: Viability. Put shortly:
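Human myoblast knock-in line, 4.0 ng/ml IFN-beta stimulation, 24 h compound treatment. Endpoints: HiBiT lytic luminescence (HLA-B level) and CellTiter Glo (ATP). Dosing 12 concentrations, 3-fold steps, 46 uM highest final.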

A short description of experiment [2]: qHTS assay for small molecule activators of the human pregnane X receptor (PXR) signaling pathway (AID 720659). Also: 0% is about no effect. As to conditions: DPX-2 HepG2 CYP3A4-luciferase, 24 h; series mostly up to 92.3 µM. (Quantitative high-throughput screening tests each substance at several concentrations.)
Experiment [3] concerns the target Nuclear receptor subfamily 1 group I member 2 (Rattus norvegicus) (UniProt Q9R1A7). The experiment can be described thus: qHTS assay for small molecule activators of the rat pregnane X receptor (rPXR) signaling pathway (AID 651751). Also: 0% is about no effect. As to conditions: rPXR reporter cells, luciferase (One-Glo), 24 h.

“And” between values parts separate entries of the source, which are not always exact repeats. Identical values can stand only once. Unmarked numbers belong to inactive results. Records with an inconclusive call do not appear. The source made the active and inactive calls. Unless noted, no rule for the calls is given here.

Chain of Nuclear receptor subfamily 1 group I member 2 (Rattus norvegicus) (Q9R1A7 whole entry, looked up): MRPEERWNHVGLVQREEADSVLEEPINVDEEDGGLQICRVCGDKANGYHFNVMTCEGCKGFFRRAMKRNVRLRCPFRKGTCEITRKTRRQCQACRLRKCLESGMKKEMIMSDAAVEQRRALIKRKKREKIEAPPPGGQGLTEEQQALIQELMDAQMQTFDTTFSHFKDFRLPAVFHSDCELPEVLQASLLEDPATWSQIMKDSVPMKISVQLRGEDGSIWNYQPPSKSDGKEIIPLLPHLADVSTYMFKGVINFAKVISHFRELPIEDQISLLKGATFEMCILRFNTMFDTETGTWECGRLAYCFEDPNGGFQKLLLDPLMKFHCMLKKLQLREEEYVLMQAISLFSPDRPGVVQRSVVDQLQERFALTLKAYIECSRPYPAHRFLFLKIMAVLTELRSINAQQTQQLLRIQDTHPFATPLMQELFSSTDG

For the compound `CN[C@@H]1C[C@@H](c2ccc(Cl)c(Cl)c2)c2ccccc21`, the activity change, negative = inhibition in experiment [1] was -7.12%. In the case of `CCCCCC[C@H]1C(=O)O[C@H](C)[C@H](NC(=O)c2cccc(NC=O)c2O)C(=O)O[C@@H](C)[C@@H]1OC(=O)CC(C)C`, the activity change, negative = inhibition in experiment [1] is -17.2%. Further, the outcome in experiment [2] was inactive. As for `O=c1[nH]c2ccc(Cl)cc2c(N[C@@H]2CN3CCC2CC3)c1-c1nc2ccccc2[nH]1`, in experiment [1], the Potency is 17.6 µM (active). The same measure, in the same setting: in the case of `COc1ccc2c(c[n+](C)c3c4cc5c(cc4ccc23)OCO5)c1OC` it was 8.83 µM (active). Turning to `CCOCCOC(C)=O`, the max response in experiment [3] is -2.9%. The compound was called inactive in experiment [2].

As to `COc1nn(CSP(=S)(OC)OC)c(=O)s1`, the max response in experiment [3] was -6.79%. Also, the call in experiment [2] was inactive. As to `C=CC(=O)NCNC(=O)C=C`, the max response in experiment [3] is 1.16% and 0.492%. Besides, the call in experiment [2] was inactive. Take `O=[N+]([O-])c1c(Cl)c(Cl)cc(Cl)c1Cl`: the max response in experiment [3] is 3.25%. The result in experiment [2] was inactive. Take `Nc1c(Cl)c(Cl)c(Cl)c(Cl)c1Cl`: in experiment [3], the max response is 0.456%. In addition, the outcome in experiment [2] was inactive. On to `O=C(O)CCCOc1ccc(Cl)cc1Cl`, for which the max response in experiment [3] was 8.43%. Also, in experiment [2], the compound was called inactive. For `Nc1ccc(Cl)cc1`, in experiment [3], the max response is 3.79%. Besides, in experiment [2], the compound was classed as inactive.

Consider `O=[N+]([O-])c1cc([N+](=O)[O-])c2ccccc2c1`, for which the compound was classed as inactive in experiment [2]. With `Cc1cc(O)ccc1Cl`, in experiment [3], the max response is -6.09%. Moreover, in experiment [2], the outcome was inactive. On the same counts, the results for `O=[N+]([O-])/N=C1\NCCN1Cc1ccc(Cl)nc1` are 4.35% and “inactive”.

In the case of `CN(C)[C@@H]1C(=O)C(C(N)=O)=C(O)[C@@]2(O)C(=O)C3=C(O)c4c(O)cccc4[C@@](C)(O)[C@H]3[C@H](O)[C@@H]12`, in experiment [3], the max response was 4.53% and -0.0906% and -2.17%. Consider `C1CCC(NC2CCCCC2)CC1`, for which the max response in experiment [3] was -4% and -4.51% and -0.383%. For the same compound, in experiment [2], the call was inactive. For the compound `Nc1ccc([N+](=O)[O-])cc1`, in experiment [3], the max response is -0.553%. For the same compound, the compound was called inactive in experiment [2].

For `O=S(=O)(O)C(F)(F)C(F)(F)C(F)(F)C(F)(F)C(F)(F)C(F)(F)C(F)(F)C(F)(F)F`, the max response in experiment [3] was 2.44% and 1.44%. Further, the result in experiment [2] was inactive. Take `O=C(O)C(Cl)Cl`: the max response in experiment [3] was 4.19% and -3.77%. Further, the call in experiment [2] was inactive. In the case of `O=C(O)c1cc(Oc2ccc(C(F)(F)F)cc2Cl)ccc1[N+](=O)[O-]`, in experiment [3], the max response is 2.53%. Also, the call in experiment [2] was inactive.

Take `c1cc2ccc3cccc4ccc(c1)c2c34`: the max response in experiment [3] was 6.39% and 2.28%. The outcome in experiment [2] was inactive.

Regarding `O=C(O)COc1ccccc1`, the max response in experiment [3] was -3.8%. Besides, in experiment [2], the compound was called inactive. Regarding `Clc1cnc(Oc2ccc(Oc3ncc(Cl)cc3Cl)cc2)c(Cl)c1`, in experiment [3], the max response was 9.03%. In addition, in experiment [2], the outcome was inactive.

On to `OCCCBr`, for which, in experiment [3], the max response was -2.6%. Further, the compound was called inactive in experiment [2]. As for `CCCCCCCCCCCCCCCC[N+](C)(C)C`, in experiment [2], the outcome was inactive.
